Experimental data published in the supplement of paper PMC6089552.
About 300 (9.4%) of roughly 3,200 compounds showed activity. The full list was thinned out, with actives kept by preference.

Test system: A673/TR/shEF
Assay: cell viability (LOESS-normalised, relative to median of negative controls) (log2 ratio); higher = more viable cells (less compound effect), active = hit call of the paper (over 3 MAD below the median)
Conditions: treatment time: 72 h
Procedure, shortened: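 Viability of A673/TR/shEF Ewing sarcoma cells was determined by CellTiter-Glo luminescence. The cells, at 1,500 per well in 384-well plates, were grown with or without doxycycline from 24 h before compound addition to switch on EWS-FLI1 shRNA knockdown, then exposed for three days to library compounds at two or more concentrations or to DMSO controls. Signals were LOESS-corrected plate by plate, normalised to the negative-control median and log2-transformed.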

[1] = 0.25 µM, library screen: screen1, EWS-FLI1 expression: high (no doxycycline)
[2] = 0.25 µM, library screen: screen1, EWS-FLI1 expression: low (doxycycline-induced shRNA knockdown)
[3] = 2.5 µM, library screen: screen1, EWS-FLI1 expression: high (no doxycycline)
[4] = 2.5 µM, library screen: screen1, EWS-FLI1 expression: low (doxycycline-induced shRNA knockdown)
[5] = 0.25 µM, library screen: screen2, EWS-FLI1 expression: high (no doxycycline)
[6] = 0.25 µM, library screen: screen2, EWS-FLI1 expression: low (doxycycline-induced shRNA knockdown)
[7] = 2.5 µM, library screen: screen2, EWS-FLI1 expression: high (no doxycycline)
[8] = 2.5 µM, library screen: screen2, EWS-FLI1 expression: low (doxycycline-induced shRNA knockdown)
[9] = 0.025 µM, library screen: screen2, EWS-FLI1 expression: high (no doxycycline)
[10] = 0.025 µM, library screen: screen2, EWS-FLI1 expression: low (doxycycline-induced shRNA knockdown)
[11] = 25 µM, library screen: screen2, EWS-FLI1 expression: high (no doxycycline)
[12] = 25 µM, library screen: screen2, EWS-FLI1 expression: low (doxycycline-induced shRNA knockdown)
[13] = 0.103 µM, library screen: screen3, EWS-FLI1 expression: high (no doxycycline)
[14] = 0.103 µM, library screen: screen3, EWS-FLI1 expression: low (doxycycline-induced shRNA knockdown)
[15] = 0.308 µM, library screen: screen3, EWS-FLI1 expression: high (no doxycycline)
[16] = 0.308 µM, library screen: screen3, EWS-FLI1 expression: low (doxycycline-induced shRNA knockdown)
[17] = 0.926 µM, library screen: screen3, EWS-FLI1 expression: high (no doxycycline)
[18] = 0.926 µM, library screen: screen3, EWS-FLI1 expression: low (doxycycline-induced shRNA knockdown)
[19] = 2.8 µM, library screen: screen3, EWS-FLI1 expression: high (no doxycycline)
[20] = 2.8 µM, library screen: screen3, EWS-FLI1 expression: low (doxycycline-induced shRNA knockdown)
[21] = 8.3 µM, library screen: screen3, EWS-FLI1 expression: high (no doxycycline)
[22] = 8.3 µM, library screen: screen3, EWS-FLI1 expression: low (doxycycline-induced shRNA knockdown)
[23] = 25 µM, library screen: screen3, EWS-FLI1 expression: high (no doxycycline)
[24] = 25 µM, library screen: screen3, EWS-FLI1 expression: low (doxycycline-induced shRNA knockdown)

Measured: cell viability (log2)

COC(=O)c1c(C)c2c(c(C)c1OC)OC(=O)c1c(C)c(Cl)c(OC)c(Cl)c1O2
inactive: [1] 0.0616 | [2] 0.043 | [3] 0.0828 | [4] 0.0347

O=c1[nH]c(=O)n([C@H]2C[C@H](O)[C@@H](CO)O2)cc1/C=C/Br
inactive: [5] 0.184 | [6] 0.138 | [7] 0.072 | [8] 0.108

CCc1cn([C@H]2C[C@H](O)[C@@H](CO)O2)c(=O)[nH]c1=O
inactive: [9] 0.0952 | [10] 0.0914 | [1] 0.152 | [2] 0.0662 | [5] 0.0236 | [6] 0.0662 | [3] 0.079 | [4] 0.152 | [7] 0.176 | [8] 0.0177 | [11] -0.0289 | [12] 0.0946

C[C@H]1O[C@@H](n2cc(F)c(=O)[nH]c2=O)[C@H](O)[C@@H]1O
active: [1] -0.21 | [3] -1.24 | [7] -0.257 | [11] -2.97 | [12] -0.654
inactive: [9] 0.0333 | [10] 0.0231 | [2] 0.08 | [5] -0.00269 | [6] 0.0834 | [4] -0.0424 | [8] 0.0331

O=c1[nH]c(=O)n([C@H]2C[C@H](O)[C@@H](CO)O2)cc1F
inactive: [9] 0.0911 | [10] 0.0185 | [13] 0.0528 | [14] 0.0374 | [2] 0.23 | [6] 0.103 | [16] 0.079 | [18] 0.0595 | [4] 0.156 | [8] 0.138 | [20] 0.0813 | [22] 0.0595 | [12] -0.0409 | [24] 0.0541
active: [1] -1.07 | [5] -0.231 | [15] -0.266 | [17] -0.534 | [3] -1.48 | [7] -0.805 | [19] -0.621 | [21] -0.85 | [11] -0.944 | [23] -1.03

O=c1[nH]c(=O)n([C@H]2C[C@H](O)[C@@H](CO)O2)cc1Br
inactive: [5] 0.238 | [6] 0.0517 | [7] 0.037 | [8] 0.0646

O=c1[nH]c(=O)n([C@H]2C[C@H](O)[C@@H](CO)O2)cc1C(F)(F)F
inactive: [13] 0.105 | [14] 0.105 | [1] -0.0346 | [2] 0.0988 | [15] 0.134 | [16] 0.147 | [17] 0.108 | [18] 0.0588 | [3] 0.0509 | [4] 0.029 | [19] 0.0746 | [20] 0.0921 | [21] 0.0584 | [22] 0.048 | [24] 0.124
active: [23] -0.362

Cc1cn([C@@H]2C[C@@H](O)[C@H](CO)O2)c(=O)[nH]c1=O
inactive: [13] 0.207 | [14] 0.0457 | [15] 0.0611 | [16] 0.118 | [17] 0.128 | [18] 0.0817 | [19] 0.203 | [20] 0.115 | [21] 0.177 | [22] 0.101 | [23] 0.139 | [24] 0.167

CCCCCOC(=O)Nc1nc(=O)n([C@@H]2O[C@H](C)[C@@H](O)[C@H]2O)cc1F
inactive: [13] 0.057 | [14] 0.111 | [15] 0.147 | [16] 0.143 | [17] 0.154 | [18] 0.121 | [19] 0.179 | [20] 0.14 | [21] 0.166 | [22] 0.0924 | [23] 0.195 | [24] 0.124

Cc1cn([C@H]2C=C[C@@H](CO)O2)c(=O)[nH]c1=O
inactive: [13] -0.00295 | [14] 0.0515 | [5] 0.197 | [6] 0.032 | [15] -0.0178 | [16] 0.0223 | [17] 0.0714 | [18] 0.0163 | [7] 0.101 | [8] 0.0899 | [19] 0.0507 | [20] 0.0197 | [21] 0.102 | [22] 0.0821 | [23] 0.0208 | [24] 0.0668

Cc1cn([C@H]2C[C@H](N=[N+]=[N-])[C@@H](CO)O2)c(=O)[nH]c1=O
inactive: [9] 0.0606 | [10] 0.0603 | [2] -0.108 | [5] 0.183 | [6] 0.0909 | [7] 0.12 | [8] 0.103 | [11] 0.0992 | [12] 0.0558
active: [1] -0.142 | [3] -1.07 | [4] -0.798

O=C(O)c1cc(=O)c(O)c2c(O)c(O)ccc2c1
inactive: [1] 0.0685 | [2] 0.0312 | [3] 0.157 | [4] 0.0783

Fc1cccc(CN2CCN(Cc3ccco3)CC2)c1
inactive: [1] 0.0188 | [2] 0.159 | [3] 0.104 | [4] 0.135

C=CCCCCCCCCCCCC=CC(O)COC(C)=O (configuration not stated)
inactive: [1] -0.0116 | [2] 0.0382 | [3] 0.137 | [4] 0.0541

CC12CCC(=O)C=C1CCC1C2C(O)CC2(C)C1CCC2(O)C(=O)COC(=O)CCC(=O)O (configuration not stated)
inactive: [5] 0.252 | [6] 0.0354 | [7] 0.189 | [8] 0.145

CCSCCOC(=O)C1=C(C)NC2=C(C(=O)CC(C)(C)C2)C1c1coc2ccccc2c1=O (configuration not stated)
inactive: [1] 0.0909 | [2] 0.0763 | [3] 0.107 | [4] 0.00786

CCOc1ccc2nc(SC)nc(C)c2c1
inactive: [1] 0.0636 | [2] 0.0768 | [3] 0.137 | [4] -0.103

CC1CC2C3CCC4=CC(=O)C=CC4(C)C3C(=O)CC2(C)[C@@]1(O)C(=O)CO (some centres not stated)
inactive: [13] 0.145 | [14] -0.00246 | [15] 0.132 | [16] 0.12 | [17] 0.101 | [18] 0.0958 | [19] 0.116 | [20] 0.077 | [21] 0.0168 | [22] 0.08 | [23] 0.0762 | [24] 0.0993

COc1ccc(CN2CCN(Cc3ccccc3Br)CC2)cc1OC
inactive: [1] 0.0838 | [2] 0.133 | [3] 0.0605 | [4] 0.115

Cc1cc(O)c2c(c1)Cc1cccc(O)c1C2=O
inactive: [1] 0.119 | [2] 0.00964 | [3] 0.16 | [4] 0.111

O=C1CSC(=O)N1CCN1C(=O)SC(=Cc2ccc(O)cc2)C1=O
inactive: [1] 0.0789 | [2] 0.0957 | [3] 0.0804 | [4] -0.00491

O=C(Oc1cc(O)cc2c1CC(OC(=O)c1cc(O)c(O)c(O)c1)C(c1ccc(O)c(O)c1)O2)c1cc(O)c(O)c(O)c1 (configuration not stated)
inactive: [1] 0.117 | [2] -0.00743 | [3] 0.128 | [4] -0.0369

CCCCCCCCCCCCCCCCCC(=O)NCC(COP(=O)([O-])OCC[N+](C)(C)C)OCC (configuration not stated)
inactive: [5] 0.252 | [6] 0.0979 | [7] 0.243 | [8] 0.0461

CC(CN1c2ccccc2Sc2cccnc21)N(C)C (configuration not stated)
inactive: [1] 0.132 | [2] 0.0453 | [3] 0.0549 | [4] 0.034

CN(C)c1cc2c(Nc3ccc4c(cnn4Cc4ccccc4)c3)ncnc2cn1
inactive: [5] 0.124 | [6] 0.0545 | [7] 0.147 | [8] 0.0613

COc1cc2ncnc(Nc3ccc(O)cc3)c2cc1OC
inactive: [5] 0.241 | [6] 0.0114 | [7] 0.112 | [8] 0.0956

COc1cc2ncnc(Nc3cccc(Cl)c3)c2cc1OC
active: [3] -0.137 | 25 µM, library screen: screen1, EWS-FLI1 expression: high (no doxycycline) -0.119
0.297: 25 µM, library screen: screen1, EWS-FLI1 expression: low (doxycycline-induced shRNA knockdown)
inactive: 0.025 µM, library screen: screen1, EWS-FLI1 expression: high (no doxycycline) 0.237 | 0.025 µM, library screen: screen1, EWS-FLI1 expression: low (doxycycline-induced shRNA knockdown) 0.01 | [2] 0.0337 | [5] 0.134 | [6] 0.0168 | [4] 0.122 | [7] 0.175 | [8] 0.00846
0.289: [1]

COCC(=O)NC/C=C/c1ccc2ncnc(Nc3ccc(Oc4ccc(C)nc4)c(C)c3)c2c1
inactive: [13] 0.0492 | [14] 0.0262 | [15] -0.0204 | [16] 0.0495 | [17] -0.0118 | [18] 0.013 | [19] -0.0655 | [20] -0.0248 | [21] -0.00849 | [22] 0.0384 | [23] -0.127 | [24] -0.105

C#Cc1cccc(Nc2ncnc3cc(OCCOC)c(OCCOC)cc23)c1
inactive: [13] 0.107 | [14] 0.0915 | [15] 0.189 | [16] 0.0523 | [17] 0.0696 | [18] 0.0933 | [19] 0.0439 | [20] 0.0596 | [21] 0.105 | [22] 0.0233 | [23] -0.0778 | [24] -0.0451

C#Cc1cccc(Nc2ncnc3cc(OC)c(OCCCCCCC(=O)NO)cc23)c1
inactive: [13] -0.0787 | [14] -0.0134 | [15] -0.0791 | [16] -0.0194
active: [17] -0.53 | [18] -0.197 | [19] -1.73 | [20] -0.607 | [21] -2.92 | [22] -0.618 | [23] -3.65 | [24] -1.64

CC(C)CC1NC(=O)CNC1=O (configuration not stated)
inactive: [1] 0.138 | [2] 0.0779 | [3] 0.0859 | [4] 0.0262

Oc1ccc2c(c1)O[C@H](c1ccc(O)c(O)c1)[C@@H](O)C2
inactive: [1] 0.0741 | [2] -0.0244 | [3] 0.0985 | [4] 0.085
